Experimental data taken from PubChem BioAssay AID2129 (The Scripps Research Institute Molecular Screening Center, 2009).
The campaign covered roughly 320,000 compounds. About 2,200 (0.69%) were called active.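 How the source made its calls: active means inhibition above the mean of all tested compounds plus 3 SD, cutoff set per campaign (cut at about 30% in these data); inactive means the rest.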 This excerpt belongs to a sample that is enriched for actives.

These compounds were tested against Bcl-2-like protein 1 (Homo sapiens) (UniProt Q07817) (assay: Bcl-xL/Bim BH3 interaction blockers – biochemical, fluorescence polarization, HTS, primary screen (AID 2129;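 further: 0% = DMSO wells and 100% = unlabeled Bim-BH3 peptide competitor; inhibitors lower millipolarization by displacing the labeled peptide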)). Settings: GST-Bcl-xL / FITC-Bim BH3 peptide fluorescence polarization; at 10.9 µM; stronger effect = higher value.
Sequence of Bcl-2-like protein 1 (Homo sapiens) (Q07817 whole entry, looked up): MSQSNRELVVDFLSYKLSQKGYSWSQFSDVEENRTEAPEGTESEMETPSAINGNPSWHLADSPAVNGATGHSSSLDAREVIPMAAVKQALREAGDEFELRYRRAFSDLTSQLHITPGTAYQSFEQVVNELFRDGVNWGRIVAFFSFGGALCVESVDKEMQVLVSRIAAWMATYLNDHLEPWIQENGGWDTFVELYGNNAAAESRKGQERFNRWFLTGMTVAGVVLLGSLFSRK

Structure (SMILES) | inhibition
CC(C)(C)c1ccc(C(CC(=O)O)NS(=O)(=O)Cc2ccccc2)cc1 (stereo not drawn) | -2.32% (inactive)
CN(C)NC(=O)C(NC(=O)c1ccc(N)cc1)C12CC3CC(CC(C3)C1)C2 (stereo not drawn) | -0.78% (inactive)
CN(C)C(=O)CSc1n[nH]c(-c2ccco2)n1 | 1.16% (inactive)
CCOC(=O)c1c(C)oc(C)c(C(=O)OCC)c1=O | 2.36% (inactive)
COc1ccc2cc1Oc1ccc(cc1)C[C@H]1c3cc(c(OC)cc3CCN1C)Oc1c(O)c(OC)cc3c1[C@H](C2)N(C)CC3 | 6.82% (inactive)
COc1ccc(CCn2ccc(O)c(Cc3ccc(Cl)cc3Cl)c2=O)cc1OC | 4.67% (inactive)
Cc1cccc(C)c1N1C(=O)CN(Cc2ccccc2)C1=S | 5.52% (inactive)
Cc1cc2occ(CC(=O)NNC(=O)c3ccccc3F)c2cc1C | 0.46% (inactive)
O=c1cc(CO)oc(C(Nc2cccc([N+](=O)[O-])c2)c2ccccn2)c1O (stereo not drawn) | 13.9% (inactive)
Cc1ccc(NC(=O)CSc2nc(=O)n(CCN(C)C)c3c2CCCC3)c(C)c1 | 0.09% (inactive)
CCOC(=O)C1=C(O)/C(=C/c2cc(C)n(-c3ccccc3)c2C)N=C1C | 35.6% (active)
Cc1ccc(CNS(=O)(=O)c2ccc3c(c2)N(C)CCO3)cc1 | 8.25% (inactive)
C=CCN(C(=O)Nc1ccc2oc(C)nc2c1)c1ccccc1 | 13.5% (inactive)
COc1ccc(C2C=C(c3ccc(Br)cc3)Nc3nc(NS(C)(=O)=O)nn32)cc1 (stereo not drawn) | 164% (active)
N#C/C(=C(/O)COC(=O)COc1ccc(Cl)cc1)c1nc2ccccc2[nH]1 | -9.4% (inactive)
Cn1nccc1/C=N\NC(=O)c1ccc(Cl)cc1 | 7.38% (inactive)
O=C(O)c1ccc2c3c(cccc13)C(=O)N(OS(=O)(=O)c1ccccc1)C2=O | -6.08% (inactive)
CS(=O)(=O)N(CC(=O)NCc1ccco1)c1ccc2c(c1)OCO2 | 5.67% (inactive)
CCOC(=O)c1sc2nc(C)nc(SCC(N)=O)c2c1C | 3.97% (inactive)
Cc1c(-c2ccccc2)cn2c1-c1ccc(C)n1CC2 | 31.6% (active)
CC(C)(C)c1cc2cccnc2n1Cc1cccc(F)c1 | 7.39% (inactive)
NC(=O)COC(=O)c1ccc2c(c1)C(=O)N(Cc1ccco1)C2=O | 4.63% (inactive)

Structure (SMILES) | inhibition
CC(C)(C)c1ccc(/C=C2\Oc3c(ccc(O)c3CN3CCN(CCO)CC3)C2=O)cc1 | 53.5% (active)
Cc1nn(-c2ccc([N+](=O)[O-])cc2)c(N)c1-c1ccccc1 | -20.3% (inactive)
CC(C)c1ccc(NC(=S)NNc2ccc(Cl)c(C(=O)O)c2)cc1 | 115% (active)
Cc1ccc(C)c(N2CCN(C(=O)CCCn3c(=O)c4cccn4c4cccnc43)CC2)c1 | 1.63% (inactive)
CCCN1CNC(=S)N(CCc2ccccc2)C1 | -3.74% (inactive)
O=C(C1=C(O)C(=O)N(c2ncccn2)C1c1cccs1)c1ccco1 (stereo not drawn) | 94.5% (active)
Cc1ccnc(NC(=O)CNC(=O)c2ccccc2)c1 | -1.9% (inactive)
CC(=O)c1cnn(-c2cc(Oc3ccc(F)cc3)ncn2)c1C | 2.24% (inactive)
CC1CCCN(C(=O)c2cc(-c3ccco3)nc3ccccc23)C1 (stereo not drawn) | 2.8% (inactive)
Cc1c(CCO)c(=O)n(-c2ccccc2)n1S(=O)(=O)c1ccc(F)cc1 | 9.16% (inactive)
CC(=O)C1=C(C)NC(C)=C(C(C)=O)C1c1cn(-c2ccccc2)nc1-c1cccs1 | -1.97% (inactive)
Cc1nnsc1S(=O)(=O)Cc1ccccc1Cl | 1.84% (inactive)
CN1c2ccc(C=O)c3c(C=O)ccc(c23)N(C)C1(C)C | 144% (active)
Cc1cccc(OCC(=O)NCC(=O)N/N=C/c2ccc(N(C)C)cc2)c1 | 2.63% (inactive)
COc1ccc(C2=CC(c3cccc(OC)c3)n3nnnc3N2)cc1 (stereo not drawn) | 29.1% (inactive)
COc1ccccc1C1CCN(c2ccc([N+](=O)[O-])cn2)CC1 | 6.64% (inactive)
Cc1cc(C)c[n+](-c2nc3ccccc3nc2[N-]S(=O)(=O)c2cccs2)c1 | 5.77% (inactive)
COC(=O)CCCC1=CC2=CC(=O)C(C)(OC(=O)c3cccs3)C(=O)C2=CN1CC1CC1 (stereo not drawn) | 13.4% (inactive)
Cc1oc2c(c1C(=O)N1CCOCC1)C(=O)c1ccccc1C2=O | -1.81% (inactive)
C/C(CC(=O)NC(C)c1ccccc1)=N\NC(N)=S (stereo not drawn) | 4.39% (inactive)
CCCN1CC=C2C(C#N)=C(N)C(C#N)(C#N)C(c3cc(OC)ccc3OC)C2C1 (stereo not drawn) | 68.3% (active)
Cc1c(NC(=O)CSc2nnc(-c3cccnc3)n2N)c(=O)n(-c2ccccc2)n1C | -1.43% (inactive)

Structure (SMILES) | inhibition
Nc1nc(NCC(=O)O)nc(N2CCCCCC2)c1[N+](=O)[O-] | -0.96% (inactive)
COCCNc1nc2nonc2nc1N1CCCC1c1nccs1 (stereo not drawn) | 31.5% (active)
CC1CCN(Cc2nc3c(c(=O)n(C)c(=O)n3C)n2CCc2ccccc2)CC1 | -4.09% (inactive)
O=C(O)c1cc(Cl)c(Cl)cc1C(=O)Nc1cccc2ncccc12 | 5.65% (inactive)
O=C(CSC(=S)N1CCCCC1)c1c(F)cccc1F | 3.52% (inactive)
COCCNc1nc2nonc2nc1N(C)Cc1ccc(C)cc1 | 0.5% (inactive)
Cc1ccc(C)c(NC(=S)NNC(=S)Nc2ccc(C(C)C)cc2)c1 | 18% (inactive)
O=C(CSc1n[nH]c(-c2cccnc2)n1)Nc1ccc(Cl)cc1 | 2.31% (inactive)
CCN(CC)S(=O)(=O)c1ccc(N2CCN(C)CC2)c(NC(=O)Nc2ccccc2F)c1 | 5.12% (inactive)
CCOC(=O)/C(=C\c1ccc([N+](=O)[O-])cc1)C(=O)c1cc(C(C)=O)c(Nc2ccccc2)s1 | 1.23% (inactive)
O=c1[nH]c(=S)[nH]c2[nH]c(=S)[nH]c12 | 44% (active)
CC(=O)N1CCc2c(sc(NC(=O)CCS(=O)(=O)c3ccc(C)cc3)c2C(N)=O)C1 | 6.13% (inactive)
CCOc1ccccc1Nc1ccc2nonc2c1[N+](=O)[O-] | -3.2% (inactive)
COc1ccc(CNC(=O)C(C)NCc2ccccc2Cl)cc1 (stereo not drawn) | 2.09% (inactive)
Cc1nn(C(=O)c2ccoc2C)c(N)c1-c1ccccc1 | 173% (active)
CN(C)S(=O)(=O)c1ccc(Cl)c(NC(=O)COC(=O)CC(NC(N)=O)c2ccc(Cl)cc2)c1 (stereo not drawn) | -5.65% (inactive)
CC(C)=CCCC(C)CN1CCC(n2nccc2NC(=O)c2ccccc2)CC1 (stereo not drawn) | 3.8% (inactive)
CCOc1cc(NC(=S)NCCCOC)c(OCC)cc1NC(=O)c1ccco1 | 1.13% (inactive)
O=C(c1cccs1)n1nc(NCc2ccccc2)nc1NCc1ccccc1 | -2.31% (inactive)
O=C(NC(=S)Nc1ccc(Cl)c(C(=O)O)c1)c1cncc(Br)c1 | -0.3% (inactive)
Cc1ccc(OCCCC(=O)Nc2ccc3c(c2)OCCO3)cc1 | -5.28% (inactive)
COc1cccc2c1OCC(CN1CCN(C3CCCCC3)C(CCO)C1)=C2 (stereo not drawn) | 2.11% (inactive)

Structure (SMILES) | inhibition
CCN(CC)CCNC(=O)c1ccc(NC(=O)c2c(F)cccc2Cl)cc1 | -0.4% (inactive)
COc1cccc(C2Nc3cccc4cccc(c34)N2)c1 | 20.6% (inactive)
C#CCOCCOCCOCCNc1nc(N2CCN(C(=O)C([C@@H](C)CC)n3cc(C(N)COC(=O)C(F)(F)F)nn3)CC2)nc(N2CCN(C(=O)[C@H](Cc3ccc(O)cc3)n3cc(C(N)[C@H](C)CC)nn3)CC2)n1 (stereo partly drawn) | 14.5% (inactive)
CC(OC(=O)c1ccc2noc(-c3ccccc3)c2c1)C(N)=O (stereo not drawn) | 2.5% (inactive)
Cc1ccc(-c2noc(C3CCCN(C(=O)c4cccc(Cl)c4)C3)n2)o1 (stereo not drawn) | -3.97% (inactive)
COc1ccc(C(=O)N(CCN2CCOCC2)CC(=O)NC2CCCC2)cc1OC | -2.67% (inactive)
COC(=O)c1cccc(N2C(=O)C3C4C=CC(CC4)C3C2=O)c1 (stereo not drawn) | 2.84% (inactive)
NC(=O)c1nsc(C(=O)N(CC(=O)NCc2ccc(F)cc2)Cc2ccco2)c1N | 1.4% (inactive)
COc1ccccc1N1CC(C(=O)NCCN2C(=O)S/C(=C\c3cccnc3)C2=O)CC1=O (stereo not drawn) | 9.93% (inactive)
CCc1nnc(SCc2cccc(F)c2)nc1CC | 1.39% (inactive)
Cc1cc(S(=O)(=O)NCc2ccccn2)c(Cl)cc1Cl | 4.73% (inactive)
Cc1ccc(C(=O)N/N=C\c2cc(Br)c(Br)o2)cn1 | 39.1% (active)
Clc1cc(NC2CCCCC2)ncn1 | 6.31% (inactive)
COc1cc(C(=O)NCc2cc3cc(Cl)ccc3n2C)cc(OC)c1OC | 1.45% (inactive)
Cc1cccn2c(=O)c3cc(C#N)c(=NC(=O)c4cccnc4)n(CC4CCCO4)c3nc12 (stereo not drawn) | 47.4% (active)
CCOC(=O)CNc1nc2ccccc2n2c(C)nnc12 | 4.27% (inactive)
Cc1cc(S(=O)(=O)c2cc3ccc(O)c(C)c3oc2=O)ccc1F | 40.6% (active)
O=C1c2ccccc2C(=O)c2c1cccc2N1CCN(CCO)CC1 | 60% (active)
COC(=O)c1sc(=S)n(-c2ccc(Cl)cc2)c1C | 8.78% (inactive)
COc1ccc(Nc2ccc([N+](=O)[O-])cn2)cn1 | 47.6% (active)
COc1ccc(C#Cc2c(-c3ccc(OC)cc3)oc3ccc(-c4ccc5c(c4)OCO5)cc23)cc1 | -0.02% (inactive)
Nc1cc(N2CCCCCC2)c2nonc2c1[N+](=O)[O-] | 53.6% (active)
